Laboratory results reported in ChEMBL document CHEMBL3433997, “St. Jude Leishmania screening dataset” (2016).

Legend:
Format in all cases: functional
[1] = target: Solute carrier family 2, facilitated glucose transporter member 1 (Homo sapiens) (UniProt P11166); test: ST_JUDE_LEISH: Cytotoxicity at 2uM final concentration against transgenic Leishmania Mexicana promastigotes LmGLUT1 that are glucose transport deficient and complemented with the human glucose transporter GLUT1. Activity is measured by DNA content using SYBR green in vitro
Sequence of Solute carrier family 2, facilitated glucose transporter member 1 (Homo sapiens) (P11166 whole entry): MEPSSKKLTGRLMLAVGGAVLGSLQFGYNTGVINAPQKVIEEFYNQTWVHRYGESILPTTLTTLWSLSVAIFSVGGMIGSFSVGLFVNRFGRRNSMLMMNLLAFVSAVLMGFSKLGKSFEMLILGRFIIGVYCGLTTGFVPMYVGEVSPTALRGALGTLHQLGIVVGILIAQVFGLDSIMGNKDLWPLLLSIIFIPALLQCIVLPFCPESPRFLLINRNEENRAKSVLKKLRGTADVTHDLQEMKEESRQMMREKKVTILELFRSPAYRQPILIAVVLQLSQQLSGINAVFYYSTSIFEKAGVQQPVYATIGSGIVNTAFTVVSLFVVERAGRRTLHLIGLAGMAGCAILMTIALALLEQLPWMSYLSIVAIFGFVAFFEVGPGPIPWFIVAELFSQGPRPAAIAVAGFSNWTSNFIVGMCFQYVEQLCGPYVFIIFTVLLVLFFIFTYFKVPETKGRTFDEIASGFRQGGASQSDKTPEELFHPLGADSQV

[2] = target: Hexose transporter 1 (Plasmodium falciparum) (UniProt O97467); test: ST_JUDE_LEISH: Cytotoxicity at 2uM final concentration against transgenic Leishmania Mexicana promastigotes LmPfHT that are glucose transport deficient and complemented with the Plasmodium falciparum hexose transporter. Activity is measured by DNA content using SYBR green in vitro
[3] = target: Glucose transporter (Leishmania mexicana) (UniProt O61059); test: ST_JUDE_LEISH: Cytotoxicity at 2uM final concentration against transgenic Leishmania Mexicana promastigotes LmGT2 that are glucose transport deficient and complemented with the L. Mexicana glucose transporter 2. Activity is measured by DNA content using SYBR green in vitro

Cc1cccc2nc(-c3cccc(-c4ccc(CNCc5ccc(S(C)(=O)=O)cc5)cc4)c3)[nH]c12
inhibition [1]: 11.9% | inhibition [2]: 6.88% | inhibition [3]: 7.97%

CN1CCCN(Cc2cccc(-c3ccc(NC(=O)c4ccc(Cl)cc4)cc3)c2)CC1
inhibition [1]: 55.2% | inhibition [2]: 50.2% | inhibition [3]: 21.9%

COc1ccc(CCNC(C)Cc2ccc(C(=O)Nc3ccc(CC(C)NCCc4cccc(Cl)c4)cc3)cc2)cc1 (centres undefined)
inhibition [1]: 3.92% | inhibition [2]: 13% | inhibition [3]: 0.32%

COc1ccccc1C1CCN(C2CCC(NC(=O)/C=C/c3cccc(Cl)c3)CC2)CC1 (centres undefined)
inhibition [1]: 3.59% | inhibition [2]: 0.95% | inhibition [3]: -0.85%

O=S(=O)(c1cc2ccccc2s1)N(CCC(O)(C(F)(F)F)C(F)(F)F)Cc1cccc(O)c1
inhibition [1]: -0.29% | inhibition [2]: -1.09% | inhibition [3]: 1.75%

CN1CCN(Cc2ccc(OCc3cccc(COc4ccc(CN5CCN(C)CC5)cc4I)c3)c(I)c2)CC1
inhibition [1]: 1.53% | inhibition [2]: 0.72% | inhibition [3]: -0.68%

Cc1nnc2c(NC(=O)/C=C/c3ccc(OC(F)(F)F)cc3)cc3cc(Cl)ccc3n12
inhibition [1]: 0.28% | inhibition [2]: 0.28% | inhibition [3]: 0.55%

CN1CCN(CCCN(Cc2ccc(-c3cccc(CNCc4ccc5c(c4)OCO5)c3)cc2)C(=O)Nc2ccccc2)CC1
inhibition [1]: 4.2% | inhibition [2]: 4.92% | inhibition [3]: 4.03%

COc1cc2nc(Nc3ccc(C)cc3)nc(Nc3ccc(C)cc3)c2cc1OC
inhibition [1]: 100% | inhibition [2]: 101% | inhibition [3]: 98.1%

Cc1nn(CC(O)Cn2c3ccc(Br)cc3c3cc(Br)ccc32)c(C)c1Br (centres undefined)
inhibition [1]: -0.46% | inhibition [2]: -3.23% | inhibition [3]: -0.3%

Cn1cnc(-c2ccc3c(c2)CCN(CCC2CCC(NC(=O)/C=C/c4ccc(F)cc4)CC2)CC3)c1 (centres undefined)
inhibition [1]: 54.7% | inhibition [2]: 70.5% | inhibition [3]: 60.9%

COc1cc(C)nc2ccc(NC(=O)Nc3ccccc3[N+](=O)[O-])cc12
inhibition [1]: 2.28% | inhibition [2]: 0.56% | inhibition [3]: 1.8%

CCN1CCN(c2cc(C)c3cc(NC(=O)c4cccc(C(F)(F)F)c4)ccc3n2)CC1
inhibition [1]: 3.14% | inhibition [2]: 3.29% | inhibition [3]: 1.11%

COc1ccc(-c2cccc(NC(=O)c3ccc(F)cc3)c2)cc1CN1CCCN(C)CC1
inhibition [1]: 11.2% | inhibition [2]: 9.38% | inhibition [3]: 7.43%

COc1cc(NC(=O)N2CCc3ccc(OCCC4CCCN4C)cc32)cc(C(F)(F)F)c1 (centres undefined)
inhibition [1]: -0.5% | inhibition [2]: 0.15% | inhibition [3]: -0.48%

Cn1c2c(c3ccccc31)CN(CCC1(c3ccc(Cl)c(Cl)c3)CN(C(=O)Cc3ccccc3)CCO1)CC2 (centres undefined)
inhibition [1]: 2.23% | inhibition [2]: 3.84% | inhibition [3]: -1.01%

COc1cccc(Nc2nc(Nc3cccc(C#N)c3)cc(-c3ccncc3)n2)c1
inhibition [1]: 3.83% | inhibition [2]: 4.95% | inhibition [3]: 1.57%

CN(C)CCCOc1cccc(CCNCc2cccc(Oc3ccc(Cl)cc3)c2)c1
inhibition [1]: 2.64% | inhibition [2]: 2.34% | inhibition [3]: 0%

CCCCCCCN1CC[C@@H](C[C@H](N)Cc2ccnc3ccc(OC)cc23)[C@@H](CC)C1
inhibition [1]: 0.24% | inhibition [2]: -1.97% | inhibition [3]: 0.03%

CCS(=O)(=O)N1CCN(c2nc(-c3ccccc3)nc(COC)c2Cc2ccccc2F)CC1
inhibition [1]: 3.58% | inhibition [2]: 2.32% | inhibition [3]: 4.99%

CN(C)c1nc2cc(-n3cnc4cc(-c5ccc(Cl)cc5)sc4c3=O)ccc2n1CCCN1CCCCC1
inhibition [1]: 9.33% | inhibition [2]: 10.8% | inhibition [3]: 5.06%

c1ccn2c(-c3ncnc(NCc4ccc5c(c4)CCO5)n3)cnc2c1
inhibition [1]: 1% | inhibition [2]: 1.45% | inhibition [3]: 0.24%

COc1ccc2ncc(F)c([C@H](O)CN3CCC(NCc4ccc5c(c4)NC(=O)CO5)CC3)c2c1
inhibition [1]: 1.17% | inhibition [2]: 0.49% | inhibition [3]: 1.56%

Cc1cc(N)nc2ccc(-c3ccc(CCN)cc3)cc12
inhibition [1]: 2.07% | inhibition [2]: 3.64% | inhibition [3]: 0.96%

CC(C)C[C@H](Nc1ccc(C#N)c2ccccc12)C(=O)NC(C)(C)C12CC3CC(CC(C3)C1)C2
inhibition [1]: 4.34% | inhibition [2]: 5.78% | inhibition [3]: 2.11%

CNc1nc(Nc2ccccc2C)nc2ccccc12
inhibition [1]: 33.8% | inhibition [2]: 34.3% | inhibition [3]: 18.3%

O=S(=O)(Nc1cccc(CCN2CCC(N3CCCCC3)CC2)c1)c1ccc2c(c1)OCCO2
inhibition [1]: 1.3% | inhibition [2]: 4.23% | inhibition [3]: 8.66%

OC(c1ccccc1)C1CN(CCc2ccccc2)CCC1(O)c1ccccc1 (centres undefined)
inhibition [1]: 0.73% | inhibition [2]: -1.7% | inhibition [3]: -1.32%

COc1ccc(C(=O)N2CCC3(CC2)C(=O)N(CC(=O)NC2CCCCC2)CN3c2ccccc2)c(OC)c1
inhibition [1]: 3.74% | inhibition [2]: 3.6% | inhibition [3]: 4.38%

Cc1nc2nc(N)nc(N)c2c(C)c1Cc1cccc(C(N)=O)c1
inhibition [1]: 1.17% | inhibition [2]: 1.95% | inhibition [3]: -1.43%

CSc1ccc2ccccc2c1CCNCCCCNCCc1c(SC)ccc2ccccc12
inhibition [1]: 68.9% | inhibition [2]: 96.1% | inhibition [3]: 81.6%

Cc1cccc2nc(-c3cccc(-c4ccc(C(=O)NCc5nccn5C)cc4)c3)[nH]c12
inhibition [1]: 1.94% | inhibition [2]: 3.7% | inhibition [3]: 1.69%

Cc1ccn2cc(-c3ccc(NC(=O)c4ccc(Br)o4)cc3)nc2c1
inhibition [1]: 1.17% | inhibition [2]: 2.74% | inhibition [3]: 0.61%
